From PubChem BioAssay (EPA / NIEHS)
Results filed as inconclusive are left out. Some structures have more than one record in an assay (separate samples or runs), and their calls can disagree. Active and inactive are the calls of the source. Rule for the calls: active = hit-call score of the fitted dose curve at least 0.9, where 1 is the maximum; inconclusive = response in the unintended direction; inactive = score below 0.9.

Tests used:
[1] = ACEA_ER_AUC_viability: ACEA Biosciences xCELLigence Real-Time Cell Analysis on Estrogen Receptor Agonism for Viability (AID 2283782);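 note: hit means loss of impedance signal meaning reduced cell growth or viability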
Method in brief: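 Viability endpoint: reduced impedance area under the curve relative to DMSO, recorded by real-time electrode sensing over ~80 h of continuous exposure. Duplicate plates of T47D in hormone-depleted medium; eight concentrations, 1:4 dilutions, 100 uM maximum.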

[2] = molecular target: Estrogen receptor (Homo sapiens) (UniProt P03372); experiment: ATG_hERa_XSP1: Attagene TRANS-FACTORIAL Multi-Species (XSP1) HepG2 Assay for human Estrogen Receptor (ESR1) (AID 2283780)
Method in brief: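 Reporter transcripts from multiplexed GAL4-UAS units driven by NR-Gal4 chimeras in transiently transfected HepG2 were measured by RT-PCR with capillary electrophoresis 24 h post-dose, with 3 nM 6-alpha-fluorotestosterone present; gain-of-signal relative to DMSO.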

[3] = tested on: turtle Estrogen Receptor (ESR1), gene 101933533; experiment: ATG_trERa_XSP1: Attagene TRANS-FACTORIAL Multi-Species (XSP1) HepG2 Assay for turtle Estrogen Receptor (ESR1) (AID 2283781)
Method in brief: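 Transactivation measured 24 h post-dose as reporter mRNA (RT-PCR, fluorescent capillary electrophoresis) from an NR-Gal4 turtle ER construct in HepG2. Medium included 3 nM 6-alpha-fluorotestosterone; increase over DMSO fitted.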

[4] = tested on: turtle Androgen Receptor (AR), gene 101947425; experiment: ATG_trAR_XSP1: Attagene TRANS-FACTORIAL Multi-Species (XSP1) HepG2 Assay for turtle Androgen Receptor (AR) (AID 2283786)
Method in brief: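 Partial androgen stimulation is provided by 3 nM 6-alpha-fluorotestosterone in a multi-species trans-factorial panel expressing a turtle AR–GAL4 fusion in HepG2. After 24 h, reporter mRNA is measured by RT-PCR and capillary electrophoresis and fitted upward against DMSO.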

AR (gene 367) = AR (gene 367) (UniProt P10275); experiment: ACEA_AR_antagonist_80hr: ACEA Biosciences xCELLigence Real-Time Cell Analysis on Androgen Receptor Antagonism for Proliferation (AID 2283787);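 note: 22Rv1 human prostate cancer cells with growth followed by electrical impedance; hits lower the impedance growth signal relative to DMSO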
Method in brief: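 Impedance-based real-time growth of 22Rv1 prostate cells, read 80 h after dosing. Eight concentrations, 1:4 series, top 100 uM final (0.5% DMSO), n = 2; signal decrease scored against DMSO.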

[5] = molecular target: Estrogen receptor beta (Homo sapiens) (UniProt Q92731); experiment: ATG_hERb_XSP1: Attagene TRANS-FACTORIAL Multi-Species (XSP1) HepG2 Assay for human Estrogen Receptor (ESR2) (AID 2283788)
Method in brief: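 HepG2 cells transiently transfected with multiplexed GAL4-UAS reporter units carrying chimeric human ERβ-Gal4; 24 h compound exposure with 3 nM 6-alpha-fluorotestosterone present. Reporter mRNA quantified by RT-PCR, FAM labelling and capillary electrophoresis; gain-of-signal fitted versus DMSO.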

[6] = molecular target: GAL4 Transcription Factor (Internal Marker), GAL4 (gene 855828) (UniProt P04386); experiment: ATG_GAL4_XSP1: Attagene TRANS-FACTORIAL Multi-Species (XSP1) HepG2 Assay for GAL4 Transcription Factor (Internal Marker) (AID 2283789)
Method in brief: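 This background-control endpoint measures GAL4-driven reporter mRNA via RT-PCR and capillary electrophoresis of labelled fragments. Transiently transfected HepG2 cells were treated 24 h, with 3 nM 6-alpha-fluorotestosterone included, and gain-of-signal was fitted against DMSO.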

[7] = ATG_M_06_XSP1: Attagene TRANS-FACTORIAL Multi-Species (XSP1) HepG2 Assay for M06 Transcription Factor (Internal Marker) (AID 2283790)
Method in brief: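 This background-control readout tracks M06 reporter mRNA, measured by RT-PCR and capillary electrophoresis. HepG2 cells transiently carrying the GAL4-UAS reporter panel were dosed for 24 h with 3 nM 6-alpha-fluorotestosterone added for partial AR stimulation; increases were scored relative to DMSO.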

[8] = ATG_M_61_XSP1: Attagene TRANS-FACTORIAL Multi-Species (XSP1) HepG2 Assay for M61 Transcription Factor (Internal Marker) (AID 2283797)
Method in brief: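 Background-control readout: reporter transcripts measured by RT-PCR and capillary electrophoresis 24 h after dosing transiently transfected HepG2 multi-reporter cells, with 3 nM 6-alpha-fluorotestosterone present. Fitted in the positive direction relative to DMSO.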

[9] = ATG_M_32_XSP1: Attagene TRANS-FACTORIAL Multi-Species (XSP1) HepG2 Assay for M32 Transcription Factor (Internal Marker) (AID 2283799)
Method in brief: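 Reporter transcripts from the M32 internal-control unit measured by RT-PCR, FAM labelling, HpaI digestion and capillary electrophoresis after 24 h compound exposure of transfected HepG2, 3 nM 6-alpha-fluorotestosterone included; DMSO baseline, positive-direction fit.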

[10] = molecular target: Peroxisome proliferator-activated receptor gamma (Homo sapiens) (UniProt P37231); experiment: ATG_hPPARg_XSP1: Attagene TRANS-FACTORIAL Multi-Species (XSP1) HepG2 Assay for human Peroxisome Proliferator-activated Receptor gamma (PPARg) (AID 2283800)
Method in brief: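 Reporter mRNA induction, measured by RT-PCR with capillary electrophoresis 24 h after dosing, scored as gain over DMSO. Transfected HepG2 cells express exogenous NR-Gal4 chimeras driving GAL4-UAS reporters; medium includes 3 nM 6-alpha-fluorotestosterone.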

[11] = molecular target: mouse Peroxisome Proliferator-activated Receptor gamma (PPARg), Pparg (gene 19016) (UniProt P37238); experiment: ATG_mPPARg_XSP1: Attagene TRANS-FACTORIAL Multi-Species (XSP1) HepG2 Assay for mouse Peroxisome Proliferator-activated Receptor gamma (PPARg) (AID 2283802)
Method in brief: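 Readout is reporter mRNA induction, measured by RT-PCR with 6-FAM labelling, HpaI digestion and capillary electrophoresis, 24 h post-dose relative to DMSO. Transient multi-reporter transfection of human HepG2 with mouse PPARg–GAL4 fusion; 3 nM 6-alpha-fluorotestosterone included.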

[12] = molecular target: Nuclear receptor subfamily 1 group I member 2 (Mus musculus) (UniProt O54915); experiment: ATG_mPXR_XSP1: Attagene TRANS-FACTORIAL Multi-Species (XSP1) HepG2 Assay for mouse Pregnane X Receptor (PXR) (AID 2283803)
Method in brief: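 Transiently transfected HepG2 cells expressing a receptor-Gal4 chimera drive a GAL4-UAS reporter; 3 nM 6-alpha-fluorotestosterone included. Reporter mRNA read 24 h post-dose by RT-PCR and capillary electrophoresis; gain of signal relative to DMSO.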

[13] = tested on: zebrafish Peroxisome Proliferator-activated Receptor gamma (PPARg), gene 557037; experiment: ATG_zfPPARg_XSP1: Attagene TRANS-FACTORIAL Multi-Species (XSP1) HepG2 Assay for zebrafish Peroxisome Proliferator-activated Receptor gamma (PPARg) (AID 2283801)
Method in brief: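 Trans-activation readout of chimeric zebrafish PPARg–GAL4 in transiently transfected human HepG2 cells, 24 h chemical exposure (medium includes 3 nM 6-alpha-fluorotestosterone). Reporter transcripts measured by RT-PCR and capillary electrophoresis, fitted as gain over DMSO.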

[14] = molecular target: frog Thyroid hormone Receptor alpha (TRa), thra-a (gene 397942) (UniProt P15204); experiment: ATG_frTRa_XSP1: Attagene TRANS-FACTORIAL Multi-Species (XSP1) HepG2 Assay for frog Thyroid hormone Receptor alpha (TRa) (AID 2283804)
Method in brief: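 Reporter transcript induction, measured by RT-PCR with 6-FAM labelling and capillary electrophoresis, 24 hr after dosing transiently transfected HepG2 cells expressing a frog TRa-GAL4 fusion; medium contained 3 nM 6-alpha-fluorotestosterone; increase over DMSO scored.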

[15] = molecular target: human Thyroid hormone Receptor alpha (TRa), THRA (gene 7067) (UniProt P10827); experiment: ATG_hTRa_XSP1: Attagene TRANS-FACTORIAL Multi-Species (XSP1) HepG2 Assay for human Thyroid hormone Receptor alpha (TRa) (AID 2283805)
Method in brief: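 Reporter transcripts from the human TRa-Gal4 TRANS unit quantified by RT-PCR, fluorescent labeling and capillary electrophoresis after 24 hours of chemical exposure in transfected HepG2 cells; medium contains 3 nM 6-alpha-fluorotestosterone. Positive direction fit against DMSO.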

[16] = tested on: turtle Thyroid Hormone Receptor, alpha (TRa), gene 101949057; experiment: ATG_trTRa_XSP1: Attagene TRANS-FACTORIAL Multi-Species (XSP1) HepG2 Assay for turtle Thyroid Hormone Receptor, alpha (TRa) (AID 2283806)
Method in brief: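 After 24 h chemical exposure, reporter transcripts were measured by RT-PCR with fluorescent primer extension, HpaI digestion and capillary electrophoresis. Cells were transiently transfected HepG2 expressing exogenous NR-Gal4 chimeras; medium contained 3 nM 6-alpha-fluorotestosterone; fitted upward relative to DMSO.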

[17] = molecular target: zebrafish Thyroid Hormone Receptor alpha (TRa), thraa (gene 30670) (UniProt Q98867); experiment: ATG_zfTRa_XSP1: Attagene TRANS-FACTORIAL Multi-Species (XSP1) HepG2 Assay for zebrafish Thyroid Hormone Receptor alpha (TRa) (AID 2283807)
Method in brief: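 Reporter transcripts driven by a chimeric zebrafish TRa–Gal4 protein were measured by RT-PCR with fluorescent labelling and capillary electrophoresis. These came from transiently transfected HepG2 cells after 24 h chemical exposure, with 3 nM 6-alpha-fluorotestosterone added; baseline was DMSO.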

[18] = molecular target: human Thyroid hormone Receptor beta (TRb), THRB (gene 7068) (UniProt P10828); experiment: ATG_hTRb_XSP1: Attagene TRANS-FACTORIAL Multi-Species (XSP1) HepG2 Assay for human Thyroid hormone Receptor beta (TRb) (AID 2283808)
Method in brief: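 Readout is reporter mRNA induction measured by RT-PCR, fluorescent labelling and capillary electrophoresis, fitted upward relative to DMSO. Transiently transfected human HepG2 cells expressing NR-Gal4 chimeras were dosed for 24 h, medium containing 3 nM 6-alpha-fluorotestosterone.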

Chain of mouse Peroxisome Proliferator-activated Receptor gamma (PPARg), Pparg (gene 19016) (P37238 whole entry, looked up, the tested form may be a part): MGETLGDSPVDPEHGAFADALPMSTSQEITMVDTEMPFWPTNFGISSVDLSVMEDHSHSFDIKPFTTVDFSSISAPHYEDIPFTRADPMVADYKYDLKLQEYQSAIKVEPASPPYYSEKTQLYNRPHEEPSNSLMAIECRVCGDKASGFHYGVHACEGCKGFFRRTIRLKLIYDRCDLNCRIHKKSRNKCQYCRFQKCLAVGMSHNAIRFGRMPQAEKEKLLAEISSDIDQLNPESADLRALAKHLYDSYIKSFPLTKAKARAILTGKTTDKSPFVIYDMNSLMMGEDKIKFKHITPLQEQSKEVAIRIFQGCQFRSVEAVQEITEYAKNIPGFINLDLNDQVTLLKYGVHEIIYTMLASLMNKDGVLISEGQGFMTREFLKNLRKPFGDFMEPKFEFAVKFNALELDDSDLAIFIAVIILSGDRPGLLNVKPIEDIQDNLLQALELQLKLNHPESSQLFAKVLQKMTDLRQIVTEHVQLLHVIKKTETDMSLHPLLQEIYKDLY
Chain of zebrafish Thyroid Hormone Receptor alpha (TRa), thraa (gene 30670) (Q98867 whole entry, looked up, the tested form may be a part): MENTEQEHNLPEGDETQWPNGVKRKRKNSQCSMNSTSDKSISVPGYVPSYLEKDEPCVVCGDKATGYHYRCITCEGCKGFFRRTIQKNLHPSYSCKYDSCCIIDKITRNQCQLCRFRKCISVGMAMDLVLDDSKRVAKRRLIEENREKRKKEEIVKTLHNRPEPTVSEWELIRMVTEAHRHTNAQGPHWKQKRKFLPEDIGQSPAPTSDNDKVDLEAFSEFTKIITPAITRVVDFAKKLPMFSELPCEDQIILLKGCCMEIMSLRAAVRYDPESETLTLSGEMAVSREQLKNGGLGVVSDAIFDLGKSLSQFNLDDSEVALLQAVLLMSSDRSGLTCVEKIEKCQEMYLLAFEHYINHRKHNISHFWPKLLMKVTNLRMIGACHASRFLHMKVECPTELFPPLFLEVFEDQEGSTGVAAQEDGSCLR
Chain of GAL4 Transcription Factor (Internal Marker), GAL4 (gene 855828) (P04386 whole entry, looked up, the tested form may be a part): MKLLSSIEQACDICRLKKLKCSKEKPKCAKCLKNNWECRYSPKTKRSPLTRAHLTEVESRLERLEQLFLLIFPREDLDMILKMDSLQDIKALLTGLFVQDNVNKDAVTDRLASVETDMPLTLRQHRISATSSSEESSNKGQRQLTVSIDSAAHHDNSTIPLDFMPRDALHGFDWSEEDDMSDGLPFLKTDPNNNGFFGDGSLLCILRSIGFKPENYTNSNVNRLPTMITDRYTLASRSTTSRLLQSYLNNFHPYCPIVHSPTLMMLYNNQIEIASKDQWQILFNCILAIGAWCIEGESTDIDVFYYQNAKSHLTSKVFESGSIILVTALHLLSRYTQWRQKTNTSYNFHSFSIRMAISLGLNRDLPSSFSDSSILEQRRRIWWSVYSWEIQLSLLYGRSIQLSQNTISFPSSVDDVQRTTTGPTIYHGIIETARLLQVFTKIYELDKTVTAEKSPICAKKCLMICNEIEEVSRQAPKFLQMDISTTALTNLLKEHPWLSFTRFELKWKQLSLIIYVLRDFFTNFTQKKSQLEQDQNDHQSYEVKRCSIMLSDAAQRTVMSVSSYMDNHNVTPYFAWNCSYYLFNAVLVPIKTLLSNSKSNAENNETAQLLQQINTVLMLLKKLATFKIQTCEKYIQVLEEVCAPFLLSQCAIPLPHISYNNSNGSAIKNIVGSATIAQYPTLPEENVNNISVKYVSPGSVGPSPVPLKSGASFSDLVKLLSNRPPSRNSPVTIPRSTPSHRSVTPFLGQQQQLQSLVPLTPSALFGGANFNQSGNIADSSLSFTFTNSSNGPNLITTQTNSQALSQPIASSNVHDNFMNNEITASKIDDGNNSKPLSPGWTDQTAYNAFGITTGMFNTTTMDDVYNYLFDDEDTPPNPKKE
Chain of frog Thyroid hormone Receptor alpha (TRa), thra-a (gene 397942) (P15204 whole entry, looked up, the tested form may be a part): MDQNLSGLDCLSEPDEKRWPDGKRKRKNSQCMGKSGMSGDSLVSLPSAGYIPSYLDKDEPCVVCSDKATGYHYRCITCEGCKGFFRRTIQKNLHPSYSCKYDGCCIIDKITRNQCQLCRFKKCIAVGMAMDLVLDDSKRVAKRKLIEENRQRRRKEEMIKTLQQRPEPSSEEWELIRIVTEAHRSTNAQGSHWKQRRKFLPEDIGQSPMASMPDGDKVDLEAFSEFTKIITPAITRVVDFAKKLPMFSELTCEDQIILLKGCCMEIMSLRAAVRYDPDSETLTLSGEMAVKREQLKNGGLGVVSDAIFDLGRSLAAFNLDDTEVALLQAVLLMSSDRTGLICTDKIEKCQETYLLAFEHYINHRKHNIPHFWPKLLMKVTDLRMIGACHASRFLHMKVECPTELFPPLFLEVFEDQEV
Chain of Estrogen receptor beta (Homo sapiens) (Q92731 whole entry, looked up, the tested form may be a part): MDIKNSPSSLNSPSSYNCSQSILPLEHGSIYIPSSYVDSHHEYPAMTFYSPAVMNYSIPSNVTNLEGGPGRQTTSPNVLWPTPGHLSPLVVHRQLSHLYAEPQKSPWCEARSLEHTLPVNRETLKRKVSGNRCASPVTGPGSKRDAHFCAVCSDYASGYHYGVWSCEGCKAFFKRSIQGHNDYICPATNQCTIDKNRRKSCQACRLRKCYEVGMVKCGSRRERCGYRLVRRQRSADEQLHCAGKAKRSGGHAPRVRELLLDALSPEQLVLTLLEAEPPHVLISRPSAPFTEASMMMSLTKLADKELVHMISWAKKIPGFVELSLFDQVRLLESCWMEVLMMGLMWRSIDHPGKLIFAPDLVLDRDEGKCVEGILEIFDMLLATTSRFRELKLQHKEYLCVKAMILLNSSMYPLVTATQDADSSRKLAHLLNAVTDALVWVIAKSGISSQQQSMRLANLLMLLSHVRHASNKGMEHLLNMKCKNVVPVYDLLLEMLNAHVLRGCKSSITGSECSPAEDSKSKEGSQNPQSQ
Chain of Nuclear receptor subfamily 1 group I member 2 (Mus musculus) (O54915 whole entry, looked up, the tested form may be a part): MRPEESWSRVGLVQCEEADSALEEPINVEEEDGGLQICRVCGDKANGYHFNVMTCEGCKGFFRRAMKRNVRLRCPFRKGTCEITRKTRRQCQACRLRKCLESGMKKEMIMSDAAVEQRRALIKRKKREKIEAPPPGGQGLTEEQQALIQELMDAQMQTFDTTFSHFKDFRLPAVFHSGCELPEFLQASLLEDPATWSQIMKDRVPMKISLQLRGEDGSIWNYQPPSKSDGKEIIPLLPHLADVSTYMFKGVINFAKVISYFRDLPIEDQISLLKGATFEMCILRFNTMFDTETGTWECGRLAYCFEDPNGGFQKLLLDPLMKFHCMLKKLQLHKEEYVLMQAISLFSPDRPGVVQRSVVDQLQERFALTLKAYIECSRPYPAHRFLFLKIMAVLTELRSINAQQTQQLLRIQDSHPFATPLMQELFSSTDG
Chain of human Thyroid hormone Receptor alpha (TRa), THRA (gene 7067) (P10827 whole entry, looked up, the tested form may be a part): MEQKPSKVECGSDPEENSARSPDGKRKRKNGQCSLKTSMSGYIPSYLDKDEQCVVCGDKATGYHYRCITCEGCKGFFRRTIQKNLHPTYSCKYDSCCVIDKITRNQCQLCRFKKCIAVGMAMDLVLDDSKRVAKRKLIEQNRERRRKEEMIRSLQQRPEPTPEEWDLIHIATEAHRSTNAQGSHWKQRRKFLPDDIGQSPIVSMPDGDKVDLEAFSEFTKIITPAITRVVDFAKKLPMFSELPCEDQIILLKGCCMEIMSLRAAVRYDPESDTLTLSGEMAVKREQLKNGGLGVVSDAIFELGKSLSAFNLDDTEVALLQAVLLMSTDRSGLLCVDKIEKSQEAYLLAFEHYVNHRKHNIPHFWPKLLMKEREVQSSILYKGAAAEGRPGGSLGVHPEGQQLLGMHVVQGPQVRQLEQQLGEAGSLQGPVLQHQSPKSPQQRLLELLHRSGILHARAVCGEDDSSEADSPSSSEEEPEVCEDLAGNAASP
Chain of AR (gene 367) (P10275 whole entry, looked up): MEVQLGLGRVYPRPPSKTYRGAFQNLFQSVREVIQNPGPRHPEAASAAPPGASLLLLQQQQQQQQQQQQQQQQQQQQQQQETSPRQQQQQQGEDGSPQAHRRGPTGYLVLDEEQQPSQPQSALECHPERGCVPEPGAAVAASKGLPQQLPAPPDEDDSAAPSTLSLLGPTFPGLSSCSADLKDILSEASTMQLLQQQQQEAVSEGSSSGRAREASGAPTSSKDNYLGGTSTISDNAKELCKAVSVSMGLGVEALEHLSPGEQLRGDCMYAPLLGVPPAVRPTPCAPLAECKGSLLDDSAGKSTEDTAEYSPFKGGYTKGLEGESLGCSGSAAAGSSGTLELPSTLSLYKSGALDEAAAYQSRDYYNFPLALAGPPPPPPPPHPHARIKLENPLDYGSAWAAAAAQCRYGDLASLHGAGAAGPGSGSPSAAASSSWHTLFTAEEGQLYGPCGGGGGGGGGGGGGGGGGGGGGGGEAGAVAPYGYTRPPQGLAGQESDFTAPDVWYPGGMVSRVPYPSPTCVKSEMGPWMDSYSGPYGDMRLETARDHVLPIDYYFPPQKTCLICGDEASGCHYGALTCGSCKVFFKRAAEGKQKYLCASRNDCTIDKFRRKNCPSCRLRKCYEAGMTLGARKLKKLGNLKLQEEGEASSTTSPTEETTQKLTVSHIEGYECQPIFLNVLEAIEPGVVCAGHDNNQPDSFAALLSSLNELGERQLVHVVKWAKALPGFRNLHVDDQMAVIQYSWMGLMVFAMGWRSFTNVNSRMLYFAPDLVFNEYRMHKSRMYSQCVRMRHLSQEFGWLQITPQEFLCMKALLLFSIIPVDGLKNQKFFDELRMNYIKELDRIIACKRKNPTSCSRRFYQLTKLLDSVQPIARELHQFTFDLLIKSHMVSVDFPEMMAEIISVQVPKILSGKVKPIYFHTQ

In the case of `CC[C@H](NC(=O)c1cc(F)ccc1NS(=O)(=O)c1cccc2cccnc12)c1ccccc1`, the outcome [1] is reported as “inactive”.

In the case of `O=c1[nH]sc2ccccc12`, the AC50 [1] is reported as 14.9 µM (active).

With `O=CCCCC=O` the AC50 [1] was 40 µM (active).

In the case of `Cc1cn([C@H]2C[C@H](N=[N+]=[N-])[C@@H](CO)O2)c(=O)[nH]c1=O`, the outcome [1] is reported as “inactive”.

In the case of `CCO[Si](CCCNC(N)=O)(OCC)OCC`, the outcome [1] is reported as “inactive”.

In the case of `CC[C@@H]1C[C@H](N(Cc2cc(C(F)(F)F)cc(C(F)(F)F)c2)C(C)=O)c2cc(C(F)(F)F)ccc2N1C(=O)OC(C)C`, the AC50 [1] is reported as 3.79 µM (active).

For `CN1C(=O)CC[C@H]1c1cccnc1`, the outcome [1] was “inactive”.

With `Cc1c2ccccc2c(C)c2c1ccc1ccccc12` the AC50 [2] was 3.92 µM (active), the AC50 [3] was 15.7 µM (active) and the AC50 [1] was 20.1 µM (active). The outcome [4] was “inactive”, the AC50 (AR (gene 367)) was 46.5 µM (active) and the outcome [5] was “inactive”. The outcome [6] was “inactive”, the outcome [7] was “inactive” and the outcome [8] was “inactive”. The outcome [9] was “inactive”, the AC50 [10] was 23.2 µM (active) and the AC50 [11] was 13.8 µM (active). The AC50 [12] was 0.828 µM (active).

In the case of `O=C=NCCCCCCN=C=O`, the outcome [1] is reported as “inactive”.

In the case of `CCCCCCCCOc1ccc(C(=O)c2ccccc2)c(O)c1`, the outcome [1] is reported as “inactive”.

In the case of `Cc1ncc(CO)c(CO)c1O`, the outcome [1] is reported as “inactive”.

For `Clc1ccccc1C(c1ccccc1)(c1ccccc1)n1ccnc1`, the AC50 [1] was 27.6 µM (active).

In the case of `CCCCCCCCCCCO`, the AC50 [1] is reported as 50 µM (active).

With `CC(C)(c1cc(Br)c(O)c(Br)c1)c1cc(Br)c(O)c(Br)c1` the outcome [3] was “inactive”, the AC50 [1] was 73.3 µM (active) and the outcome [4] was “inactive”. The outcome [5] was “inactive”, the outcome [6] was “inactive” and the outcome [7] was “inactive”. The outcome [8] was “inactive”, the outcome [9] was “inactive” and the AC50 [13] was 9.55 µM (active). The AC50 [11] was 2.06 µM (active), the outcome [12] was “inactive” and the AC50 [14] was 3.79 µM (active). For the same compound, the AC50 [15] was 3.39 µM (active), the outcome [16] was “inactive” and the outcome [17] was “inactive”. For the same compound, the outcome [18] was “inactive”.

For `CC/C(=C(/CC)c1ccc(O)cc1)c1ccc(O)cc1`, the AC50 [3] was 3.79e-05 µM (active), the AC50 [1] was 50 µM (active) and the outcome [1] was “inactive”. The outcome [7] was “inactive”, the outcome [8] was “inactive” and the outcome [14] was “inactive”. For the same compound, the outcome [16] was “inactive” and the outcome [17] was “inactive”.
